In ChEMBL document CHEMBL1157539, “Thousands of chemical starting points for antimalarial lead identification” (Nature, 2010):

Tests used:
Type in all cases: functional
Plasmodium falciparum [1] = assay: GSK_TCMDC: Inhibition of Plasmodium falciparum 3D7 in whole red blood cells, using parasite LDH activity as an index of growth. Test compounds present at 2uM
Plasmodium falciparum [2] = assay: GSK_TCMDC: Inhibition of Plasmodium falciparum Dd2 in whole red blood cells, using parasite LDH activity as an index of growth. Test compounds present at 2uM
HepG2 = assay: GSK_TCMDC: Percent inhibition of human HepG2 cell line. Test compounds present at 10uM.

How did the Inhibition (Plasmodium falciparum [1]) turn out when O=C(Nc1ccc(N2CCCN(Cc3cccc(F)c3)CC2)cc1)c1ccccc1.O=C(O)C(F)(F)F was run?
Its Inhibition is 95%.

And the Inhibition (Plasmodium falciparum [2])?
The Inhibition was 95%.

And the Inhibition (HepG2)?
The Inhibition was 25%.

Which Inhibition (Plasmodium falciparum [1]) does the source give for COc1cc(C=C(C2=NC(=O)CS2)c2nc3cccnc3n2C)ccc1O here?
The Inhibition was 89%.

And the Inhibition (Plasmodium falciparum [2])?
The Inhibition was 48%.

What about the Inhibition (HepG2) of the same molecule?
Its Inhibition is 7%.

Which Inhibition (Plasmodium falciparum [1]) does the source give for O=C(Nc1cccc(F)c1)N(Cc1ccc(-c2cccc(CN3CCNCC3)c2)cc1)C1CCN(Cc2ccccc2)CC1.O=C(O)C(F)(F)F here?
Its Inhibition is 97%.

And the Inhibition (Plasmodium falciparum [2])?
The Inhibition was 54%.

What about the Inhibition (HepG2) of the same molecule?
The Inhibition was 13%.
